Pf Dd2 growth: P. falciparum Dd2 growth inhibitors, primary screen, SYBR Green fluorescence, single dose replicates; 72 h; active compounds read low; activity change, % at 10 µM; 94,000 tested, 2.3% active; AID 1159554, 2015; in the data active = activity change below about -80%; inconclusive = no clear call, values can overlap the other calls
C diff growth: C. difficile growth inhibitors, primary screen, HTS; Clostridium difficile clinical isolate growth, OD600, 24 h; active compounds read low; growth activity, negative = inhibition, % at 16 µg/mL (by protocol); 86,000 tested, 0.25% active;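 active = mean growth activity at or below -80% and every replicate also at or below -80%; inconclusive = mean at or below -80% but some replicate above -80%; inactive = mean growth activity above -80%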
T cruzi growth-1: T. cruzi intracellular proliferation inhibitors, primary screen, cell-based, beta-gal Tulahuen parasites, NIH3T3 host, luminescence | T. cruzi beta-gal in NIH3T3, GalScreen luminescence, 90 h | inhibition, % at 8.34 µM | 77,000 tested, 5.9% active | AID 624255, 2012;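 active = mean inhibition above about 93%, with at least 55% of replicates each passing it, limit read from the data, passing the limit was not always enough; inconclusive = only one of those two conditions holds; inactive = neither condition holds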
T cruzi growth-2: T. cruzi intracellular proliferation inhibitors, confirmation, cell-based, NIH3T3 host, beta-gal parasite, luminescence, cherry-pick; shares compounds with T cruzi growth-1; T. cruzi beta-gal in NIH3T3, GalScreen luminescence, 90 h; inhibition, % at 8.35 µM; 5,600 tested, 72% active; AID 651739, 2012;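 active = mean replicate inhibition above about 95% and at least 55% of replicates individually reaching it, limit read from the data; inconclusive = only one of the two criteria is met; inactive = neither criterion is met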
T cruzi growth-3: inhibitors of intracellular T. cruzi replication, confirmation, NIH3T3 host cells, beta-gal parasites, cherry-pick, set 2. AID 651740, 2012. T. cruzi beta-gal in NIH3T3, GalScreen luminescence, 90 h. 5,600 tested, 21% active. inhibition, % at 2.09 µM. shares compounds with T cruzi growth-1;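 active = mean inhibition above about 95%, with at least 55% of replicates also reaching it, limit read from the data; inconclusive = meets just one of the two conditions; inactive = meets neither condition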
3T3 cytotox: cytotoxicity in mouse NIH/3T3 fibroblasts, confirmation, cytotoxicity control for T. cruzi proliferation inhibitor project, cell-based, cherry-pick, single point. shares compounds with T cruzi growth-1. NIH/3T3 viability, CellTiter-Glo ATP luminescence, 90 h. cytotoxicity (signal decrease), % at 8.35 µM. 5,600 tested, 14% active. AID 651742, 2012;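 active = mean signal decrease across replicates above about 35% based on untreated-well scatter, with enough replicates individually passing, limit read from the data; inconclusive = no rule stated though some were filed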
NIH3T3 tox 2: NIH/3T3 fibroblast cytotoxicity, confirmation, cytotoxicity control, cell-based, cherry-pick, single point, set 2 | shares compounds with T cruzi growth-1 | 5,600 tested, 56% active | inhibition, % at 24.9 µM | NIH/3T3 viability, CellTiter-Glo ATP luminescence, 90 h | AID 651744, 2012;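 active = mean loss of cell viability signal at or above a set limit, and enough replicates individually reaching it; inconclusive = meets only the mean limit or only the replicate share; inactive = meets neither condition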
Hits are given with their value; i = inactive; ? = inconclusive; nt = not tested or not shown. This is a sample that favours compounds with a hit; in the whole collection about 6.7% have one here.

SMILES	Pf Dd2 growth	C diff growth	T cruzi growth-1	T cruzi growth-2	T cruzi growth-3	3T3 cytotox	NIH3T3 tox 2
C[C@@H]1CN([C@@H](C)CO)C(=O)c2cc(NC(=O)c3ccncc3)ccc2O[C@@H](C)CCCCO[C@@H]1CN(C)Cc1ccc2c(c1)OCO2	i	i	i	nt	nt	nt	nt
CC(C)NC(=O)N(C)C[C@H]1Oc2cc(C#CC(C)(C)O)ccc2S(=O)(=O)N([C@H](C)CO)C[C@H]1C	i	i	i	nt	nt	nt	nt
Cc1ccc(S(=O)(=O)N(C)C[C@@H]2OCCCC[C@H](C)Oc3ccc(NC(=O)Nc4ccc(F)cc4)cc3C(=O)N([C@H](C)CO)C[C@@H]2C)cc1	i	nt	109	97	107	i	41
C[C@H](CO)N1C[C@H](C)[C@H](CN(C)Cc2ccc(Cl)c(Cl)c2)Oc2ccc(N(C)C)cc2CC1=O	i	i	?	i	i	i	i
C[C@@H]1CCCCO[C@@H](CN(C)C(=O)Nc2ccccc2)[C@H](C)CN([C@H](C)CO)C(=O)c2cc(NS(=O)(=O)c3ccc(Cl)cc3)ccc2O1	i	i	i	nt	nt	nt	nt
C[C@@H]1CN([C@H](C)CO)S(=O)(=O)c2ccc(C#Cc3ccc(F)cc3)cc2O[C@@H]1CN(C)C(=O)NC1CCCCC1	i	i	i	nt	nt	nt	nt
C[C@@H]1CN([C@H](C)CO)C(=O)c2cc(NC(=O)Cc3cn(C)c4ccccc34)ccc2O[C@@H]1CN(C)C(=O)Nc1ccc2c(c1)OCO2	i	i	i	nt	nt	nt	nt
O=C(CCN1CCCCC1)NCC[C@H]1CC[C@H](NS(=O)(=O)c2cccc(F)c2)[C@H](CO)O1	i	i	i	nt	nt	nt	nt
C[C@H](CO)N1C[C@H](C)[C@H](CN(C)Cc2cccnc2)Oc2cc(/C=C/c3ccccc3)ccc2S1(=O)=O	i	i	107	100	97	?	31
C[C@@H]1CCCCO[C@H](CN(C)S(=O)(=O)c2cccs2)[C@H](C)CN([C@@H](C)CO)C(=O)c2cc(NC(=O)Nc3cccc4ccccc34)ccc2O1	i	nt	i	nt	nt	nt	nt
COc1ccc(S(=O)(=O)Nc2ccc3c(c2)CC(=O)N([C@@H](C)CO)C[C@H](C)[C@H](CN(C)Cc2ccccc2)O3)cc1	i	i	99	99	i	i	i
CC(C)NC(=O)N1CCCCN2[C@H](CO)[C@@H](c3ccc(C#C[C@H](C)O)cc3)[C@H]2C1	i	i	i	nt	nt	nt	nt
COc1cccc(NC(=O)N2C[C@@H](O)COC[C@@H]3O[C@H](CC(=O)NCc4ccccc4F)CC[C@H]32)c1	i	i	nt	nt	nt	nt	nt
C[C@H](NC(=O)C[C@@H]1C=C[C@H](NC(=O)c2cccnc2)[C@@H](CO)O1)c1ccccc1	i	i	i	nt	nt	nt	nt
O=C(C[C@H]1C[C@@H]2c3cc(NC(=O)Nc4ccccc4F)ccc3O[C@@H]2[C@@H](CO)O1)NC1CCCCC1	i	i	158	?	i	i	i
CC(C)CC#Cc1ccc2c(c1)O[C@H](CN(C)C(=O)c1cccc(F)c1)[C@@H](C)CN([C@H](C)CO)S2(=O)=O	i	i	120	109	i	i	105
O=C(CC1CC1)N1CC2(C1)[C@H](c1ccccc1)[C@@H](CO)N2Cc1ccc(F)cc1	i	i	nt	nt	nt	nt	nt
C[C@H](CO)N1C[C@H](C)[C@@H](CN(C)S(=O)(=O)c2ccc(Cl)cc2)Oc2c(NC(=O)CCCCCC(=O)Nc3ccccc3N)cccc2C1=O	?	i	102.9	109.3	i	i	i
C[C@@H]1CN([C@@H](C)CO)C(=O)c2cc(C#CC3CCCCC3)cnc2O[C@H]1CN(C)Cc1cccnc1	i	i	nt	nt	nt	nt	nt
CCCNC(=O)N1[C@H](C#N)[C@@H](c2ccc(-c3cccnc3)cc2)[C@@H]1CO	i	i	i	nt	nt	nt	nt
COc1cccc(C#Cc2ccc([C@@H]3[C@@H](CO)N(C(=O)C4CCC4)[C@H]3C#N)cc2)c1	i	i	i	nt	nt	nt	nt
C[C@@H]1CN([C@@H](C)CO)S(=O)(=O)c2ccc(C3=CCCC3)cc2O[C@@H]1CN(C)S(=O)(=O)c1cn(C)cn1	i	i	i	nt	nt	nt	nt
C[C@H](CO)N1C[C@H](C)[C@H](CN(C)S(=O)(=O)c2cccs2)Oc2ncc(C#Cc3ccc(F)cc3)cc2C1=O	i	i	112	106	i	i	i
COCC#Cc1ccc2c(c1)O[C@@H](CN(C)Cc1ccc3c(c1)OCO3)[C@@H](C)CN([C@H](C)CO)S2(=O)=O	i	i	nt	nt	nt	nt	nt
O=C(C[C@@H]1CC[C@@H]2[C@H](COC[C@@H](O)CN2Cc2ccc3c(c2)OCO3)O1)Nc1ccc(-c2ccccc2)cc1	i	i	102.2	97.1	i	36.3	50.8
SMILES	Pf Dd2 growth	C diff growth	T cruzi growth-1	T cruzi growth-2	T cruzi growth-3	3T3 cytotox	NIH3T3 tox 2
C[C@H](CO)N1C[C@H](C)[C@@H](CN(C)Cc2ccc3c(c2)OCO3)OCCCC[C@H](C)Oc2ccc(NC(=O)c3ccncc3)cc2C1=O	i	i	103	i	i	i	i
O=C(C[C@H]1C[C@@H]2c3cc(NC(=O)Nc4ccccc4F)ccc3O[C@@H]2[C@H](CO)O1)NCc1ccccn1	i	i	109	i	i	i	i
C[C@@H]1CN([C@H](C)CO)C(=O)c2cc(NC(=O)c3ccncc3)ccc2O[C@H]1CN(C)S(C)(=O)=O	i	i	i	nt	nt	nt	nt
C[C@H]1CN([C@@H](C)CO)C(=O)c2cc(NC(=O)CCCCCC(=O)Nc3ccccc3N)ccc2O[C@@H]1CN(C)C(=O)Nc1ccc(C(F)(F)F)cc1	i	i	nt	nt	nt	nt	nt
C[C@H](CO)N1C[C@H](C)[C@H](CN(C)C(=O)C2CC2)Oc2cc(C3=CCCCC3)ccc2S1(=O)=O	i	i	i	nt	nt	nt	nt
C[C@H]1CN([C@@H](C)CO)C(=O)Cc2cc(NC(=O)Cc3cn(C)c4ccccc34)ccc2O[C@@H]1CN(C)Cc1ccc(C(=O)Nc2ccccc2N)cc1	i	i	i	nt	nt	nt	nt
COc1ccccc1C#Cc1ccc2c(c1)[C@@H]1[C@@H](CCN1C(=O)c1ccccc1)[C@@H](CO)N2	i	i	104	106	i	i	i
C[C@@H]1CN([C@H](C)CO)C(=O)c2cccc(NC(=O)c3ccncc3)c2O[C@H]1CN(C)Cc1ccc(C(F)(F)F)cc1	i	i	i	nt	nt	nt	nt
N#Cc1ccc(-c2ccc([C@H]3[C@@H](CO)N4CCCCN(S(=O)(=O)c5ccccc5)C[C@@H]34)cc2)cc1	i	i	96	107	i	i	i
C[C@H](CO)N1C[C@H](C)[C@@H](CN(C)S(=O)(=O)c2ccc(Cl)cc2)OCCCC[C@H](C)Oc2ccc(NC(=O)Nc3ccc(F)cc3)cc2C1=O	i	i	i	nt	nt	nt	nt
CCN(C[C@H]1[C@H](c2ccccc2)[C@@H](CO)N1S(C)(=O)=O)C(=O)C1CCC1	i	i	i	nt	nt	nt	nt

Screening results: PubChem BioAssay, Broad Institute
